Results on 55 compounds are retold here after ChEMBL document CHEMBL4513216, “Probing the Open Global Health Chemical Diversity Library for Multistage-Active Starting Points for Next-Generation Antimalarials” (ACS Infect Dis, 2020).

About 8,600 (12%) of roughly 69,000 compounds showed an effect of 50% or more. The entries come from a sample that favours strong results as a whole.

In the assay the test system is Plasmodium berghei. As to the kind of experiment: Screen against P. berghei liver stage (PbLuc), transformed with Luciferase, at 10uM. The note with it: tested at 10 uM. In kind it is functional, HepG2.
As for `COc1cc(C)c(S(=O)(=O)CC(=O)N(C)C(C)C)cc1OC`, the INHIBITION is 11.5%.
For `Cc1c(C2CCOC(C)(C)C2)nc(N)c(C#N)c1-c1ccc(O)cc1` (stereo not given), the INHIBITION was 30.1%.
In the case of `CC(C)(C)CN[C@@H]1CO[C@H](CNC(=O)c2cccs2)[C@H]1O`, the INHIBITION turned out to be -7.29%.
As to `O=C(c1ccc(NCc2cccc(F)c2)cc1)N1CCC(CO)CC1`, the INHIBITION was -92.5%.
For `Cn1cc(CCC(=O)N2CCCC(n3cncn3)C2)cn1` (stereo not given), the INHIBITION was found to be 19.4%.
With `Cc1cccc(CN2C[C@@H]3COC[C@]3(CNC(=O)C3CCC3)C2)c1`, the INHIBITION amounted to 65.7%.
As for `O=C(C1CC1)N1CC[C@@H]2[C@H](CC1)N(Cc1cccnc1)CCS2(=O)=O`, the INHIBITION is recorded as -49.8%.
In the case of `COc1ccc(C2c3c(n[nH]c3C)N=C3COC(=O)C32)cc1OC` (stereo not given), the INHIBITION is -2.37%.
As to `COc1ccc([C@@H]2CN(Cc3ccncc3)C[C@H]2N(C)C)cc1`, the INHIBITION is recorded as 33%.
In the case of `Cc1noc(C)c1-c1cncc(C2CCCN2Cc2ncc[nH]2)n1` (stereo not given), the INHIBITION is listed as 47.2%.
For the compound `Oc1nc(C2CCN(Cc3ccccn3)CC2)cc2ccccc12`, the INHIBITION is -13.2%.
On to `Cn1nc(CO)c2c1CCN(c1ncnc3c1CCNCC3)C2`, for which the INHIBITION stood at 26.8%.
Next, `CCc1nc(CCn2cc(-c3nccn3C)nn2)no1`: 23%; `CCCN1CCCCC1C(=O)Nc1ccc(-c2nnc[nH]2)cc1` (stereo not given): -28.6%.
In the case of `CCc1c(C(=O)N2CC(C)OC(C)(C)C2)cnn1-c1ccccn1` (stereo not given), the INHIBITION is on record as 2.97%.
In the case of `CN(Cc1cccc(F)c1)S(=O)(=O)N1CCOCC1`, the INHIBITION is -26.1%.
For the compound `CC(C)n1cc(CN(Cc2ccsc2)CC2CCCO2)cn1` (stereo not given), the INHIBITION worked out at 12.9%.
With `Cc1nc(CN(C)C2CCN(CCc3cnn(C)c3)C2)no1` (stereo not given), the INHIBITION came out at 11.2%.
For `CN(C)CCN1CC(C(=O)N(C)Cc2cc3cc(F)ccc3[nH]2)CC1=O` (stereo not given), the INHIBITION was determined as 52.2%.
With `Cc1cc(Br)cnc1NCCN1CCC(N(C)C)CC1`, the INHIBITION came out at 64%.
Next, `O=C(Cc1ccc(F)cc1)N1CCn2cc(Cn3cccn3)nc2C1`: 51.2%.
Consider `CCCn1c(C)c(CC(=O)N(C)CC(=O)OC)c2c1CC(C)(C)CC2=O`, for which the INHIBITION was 4.25%.
In the case of `CCN(C)C[C@H]1CC[C@@H](Cc2ccc3c(cnn3C)c2)O1`, the INHIBITION came to 58.2%.
Turning to `COc1ccc(C)cc1NC(=O)Nc1cnc(N2CCCC2)nc1`, the INHIBITION stood at 45.5%.
For the compound `COc1nccc(C(F)(F)F)c1C(=O)O`, the INHIBITION is 4.12%.
For the compound `CC(C(=O)Nc1sccc1C(N)=O)N(C)CCOc1ccccc1` (stereo not given), the INHIBITION is given as 94%.
As for `COCC1c2nnn(CC3CC3)c2CCN1C(=O)c1cccn1C` (stereo not given), the INHIBITION is reported as -56.2%.
For the compound `Cc1cnn(CCNCc2cc(C)no2)c1`, the INHIBITION is 38.8%.
On to `Cn1cnc2c1C(COCC1CC1)CN(C(=O)Cc1ccsc1)C2` (stereo not given), for which the INHIBITION is reported as 11.1%.
Consider `Cc1ccc(CNC(=O)c2cc(NC(=O)C3CC3)n(C)n2)o1`, for which the INHIBITION was -8.95%.
For `COc1ccc(NC(=O)CSc2ccc3nncn3n2)c(OC)c1`, the INHIBITION is 27%.
Regarding `COc1ccc(CN(C)C(=O)CN2CC(n3cc(C)cn3)C2)cc1F`, the INHIBITION was 17.1%.
As for `CC(NC(=O)NCCCN1CCCCCC1)c1nncn1C` (stereo not given), the INHIBITION is given as 30.2%.
As for `CCNc1ncc(C(=O)NC2CCSC2)cn1` (stereo not given), the INHIBITION is 37.7%.
For `O=C(COc1cccc2c1CCC2=O)NCCc1cccs1`, the INHIBITION is 63.7%.
As for `Cc1cc(OCC(N)=O)ccc1NC(=O)C(C)Cc1ccccc1F` (stereo not given), the INHIBITION came to 39.6%.
`c1csc(-c2nc(CN3CCCC3Cn3cccn3)co2)c1` (stereo not given): the INHIBITION was 17.5%.
Next, `O=C(c1ccsc1)N1C[C@H]2CN(Cc3cccnc3)C(=O)[C@H]2C1`: 4.61%; `CN(CCCNC(=O)N1CCCC1c1ccsc1)c1ccccn1` (stereo not given): 52%.
Take `Cc1cccc(CN2C(=O)CC[C@@H]3[C@H]2CCN3Cc2cccnc2)n1`: the INHIBITION came to 31.1%.
Turning to `CCN(CCOC)C(=O)c1ccc2c(c1)nc(N1CC[C@H](O)C1)n2C`, the INHIBITION was 1.74%.
In the case of `COCC1(CNC(=O)Nc2cc(F)ccc2OC)CCCC1`, the INHIBITION was determined as 51.4%.
For `c1cncc(C[C@H]2[C@H](N3CCOCC3)CCN2Cc2cccs2)c1`, the INHIBITION is -7.24%.
Next, `O=c1n(CCNCc2ccc3ccccc3c2)nc2ccccn12`: -23.4%; `CCc1n[nH]c(C2CN(C(=O)CCCn3cccn3)CCO2)n1` (stereo not given): 56.1%.
Turning to `CCN1CCOCC2(CCCN(C(=O)c3ccccc3F)C2)C1` (stereo not given), the INHIBITION is reported as -60.3%.
For the compound `Cc1cccc(CN(C(=O)NCc2ccccn2)C2CC2)c1`, the INHIBITION is on record as 19.4%.
For the compound `CS(=O)(=O)N1CCC(c2cnc(-c3cn[nH]c3)cn2)CC1`, the INHIBITION came to 28.9%.
As for `N#CCCSc1nnc(Cc2ccccc2F)o1`, the INHIBITION is given as 20.5%.
Regarding `c1ccc(-n2cc(CNC3CCc4ncnn4C3)nn2)cc1` (stereo not given), the INHIBITION was 41.45%.
For the compound `CCOC1CCCN(C(=O)c2cnc3c(cnn3C3CCCC3)c2)C1` (stereo not given), the INHIBITION was 24%.
With `Cc1cc(Cc2ccccc2C)cc(C2CCCNC2)n1` (stereo not given), the INHIBITION turned out to be -11.4%.
With `COCC1(C(=O)N[C@H]2CN(c3ccnc(C)c3)C[C@@H]2C2CC2)CCC1`, the INHIBITION was found to be 51.3%.
On to `COc1ccc(Cl)cc1C(=O)N1CCOC2(CNCCOC2)C1` (stereo not given), for which the INHIBITION was found to be 16.8%.
In the case of `Cc1cnc(N2CCC3(CCN(Cc4csc(C)n4)C3=O)C2)nc1` (stereo not given), the INHIBITION came to 34%.
